Bioassay records (PubChem BioAssay)
rCAG binder = binds r(CAG) RNA repeats. inhibition, % at 3 µM. 370,000 compounds, 1.3% hits. AID 651821. r(CAG) RNA repeat, TO-PRO-1 dye displacement fluorescence;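 active = inhibition above the plate cutoff, the mean of all test compounds on that plate plus 3 SD, cut at about 35% in these data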;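 note: higher means more dye released from RNA so lower well fluorescence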
MsrA act = bovine methionine sulfoxide reductase A activation | purified bovine MsrA, absorbance read-out | activation, % at 10.6 µM | 360,000 compounds, 0.3% hits | AID 602163; in the data active = activation above about 7.5%
sPLA2-III inh = Blocks human group III sPLA2 activity. Q9NZ20. QFRET BODIPY PC-A2 liposome hydrolysis, fluorescence. inhibition, % at 12.2 µM. 370,000 compounds, 0.56% hits;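 active = inhibition above mean plus 3 SD of compounds lying within the high and low control bounds, cut at about 19% in these data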
Target sequence (Q9NZ20 whole entry, looked up): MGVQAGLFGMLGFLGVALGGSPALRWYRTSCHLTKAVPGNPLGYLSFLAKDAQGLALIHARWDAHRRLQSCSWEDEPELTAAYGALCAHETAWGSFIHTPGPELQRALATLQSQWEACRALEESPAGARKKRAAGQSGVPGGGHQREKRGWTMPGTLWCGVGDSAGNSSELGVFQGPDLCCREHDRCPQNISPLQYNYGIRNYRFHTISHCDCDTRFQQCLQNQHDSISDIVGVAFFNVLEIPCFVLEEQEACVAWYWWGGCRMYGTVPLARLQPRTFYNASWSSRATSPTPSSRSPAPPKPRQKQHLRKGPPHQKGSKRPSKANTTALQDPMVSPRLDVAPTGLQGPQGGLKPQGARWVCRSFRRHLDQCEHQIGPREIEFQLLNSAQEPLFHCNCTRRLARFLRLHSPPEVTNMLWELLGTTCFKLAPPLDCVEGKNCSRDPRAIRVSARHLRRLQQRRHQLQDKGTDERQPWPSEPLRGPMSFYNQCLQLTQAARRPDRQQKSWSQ
MsrA inh = inhibits bovine methionine sulfoxide reductase A. purified bovine MsrA, absorbance read-out. inhibition, % at 15.5 µM. 360,000 compounds, 0.75% hits; in the data active = inhibition above about 4.5%
PG9 Ab binder = small molecules binding HIV-1 gp120 antibody PG9 | TR-FRET gp120-PG9 antibody binding | 360,000 compounds, 0.43% hits | inhibition, % at 6.7 µM; in the data active = inhibition above about 8.5%
PG9 bind confirm = PG9 antibody binding, confirmed | shares compounds with PG9 Ab binder | TR-FRET PG9 antibody binding, biochemical | inhibition, % at 6.7 µM | 1,500 compounds, 90% hits | AID 651571; in the data active = inhibition above about 9%
PGV04 Ab binding = PGV04 control antibody binding, counter-screen; shares compounds with PG9 Ab binder; TR-FRET PGV04 antibody-gp120 binding, biochemical; inhibition, % at 6.7 µM; 1,500 compounds, 95% hits; AID 651604; in the data active = inhibition above about 9.5%
PG9 bind DR = small molecules binding HIV-1 gp120 antibody PG9. shares compounds with PG9 Ab binder. TR-FRET PG9 antibody-gp120 binding inhibition. IC50, µM. 95 tested, under 10 active. AID 651848; in the data active = IC50 below about 10 µM
PGV04 binding DR = counter-screen for PG9 binders: binding to control antibody PGV04 | 95 compounds, 20% hits | TR-FRET binding to control antibody PGV04 | IC50, µM | AID 651937 | shares compounds with PG9 Ab binder
PG126 DR counter = PG126 binding, dose response counter-screen | TR-FRET binding to antibody PG126, counterscreen | shares compounds with PG9 Ab binder | IC50, µM | 95 compounds, 20% hits
Each line names hits and unclear results; the compound was inactive in the other large screens (follow-up assays come after a bar, where shown). Only some compounds are listed: those with a hit (about 3.2% of all), similar ones and a draw of the others. Cut-off read from the data, not from the text of the source, unless noted: active = IC50 below about 9 µM; inactive = the rest.

O=C(NNC(=S)NC(=O)c1ccc(F)cc1)c1ccncc1	none
CS(=O)(=O)c1ccc2nc(NC(=O)c3cc4ccccc4o3)sc2c1	PG9 Ab binder 9.6 | PG9 bind confirm 23.5 | PGV04 Ab binding 33.2
S=C(Nc1ccccc1Cl)OCCN1CCCC12CCC(c1ccccc1)CC2 (centres undefined)	none (no result: rCAG binder, MsrA act, MsrA inh, PG9 Ab binder)
COc1ccc(-c2cc(C(F)(F)F)nc(SCC(=O)NCc3ccco3)n2)cc1OC	none
CC(C)CCOc1ncnc2c1sc1nc3c(cc12)CSC(C)(C)C3	PG9 Ab binder 26 | PG9 bind confirm inactive | PGV04 Ab binding 29
Cc1nc(C(=O)Nc2ccccc2Cl)cc2c1[nH]c1ccccc12	PG9 Ab binder 21.7 | PG9 bind confirm 11.6 | PGV04 Ab binding 25.9
COc1ccccc1C(=O)Nc1nnc(S(=O)(=O)N2CCCCC2)s1	PG9 Ab binder 36.5 | PG9 bind confirm 35.5 | PGV04 Ab binding 42.4
CCSc1nnc(NC(=O)c2csc3c2CCCC3)s1	PG9 Ab binder 9.2 | PG9 bind confirm 24 | PGV04 Ab binding 38
CC(COc1ccc(Cl)cc1)CN1CCC(C(O)(c2ccccc2)c2ccccc2)CC1 (centres undefined)	none (no result: MsrA act, MsrA inh, PG9 Ab binder)
Cc1cc(-c2ccccc2)nc2oc3c(c12)NC(=O)CN(c1ccccc1)C3=O	none
Cc1ccc(CNC(=O)c2cc3c(s2)CS(=O)(=O)C3)cc1	none
Cc1nc(SCC(=O)Nc2ccc(F)cc2)c2oc3ccccc3c2n1	PG9 Ab binder 45 | PG9 bind confirm 78 | PGV04 Ab binding 85
CCOc1cc(/C=C(\CC(=O)O)c2nc3ccccc3s2)ccc1OC	none
O=C(O)Cc1ccc2sc(-c3ccccc3)nc2c1	PG9 Ab binder 9.0 | PG9 bind confirm 11.2 | PGV04 Ab binding 16.9
COc1ccccc1NC(=S)OC1CCC12CCC(c1ccccc1)CC2 (centres undefined)	none (no result: MsrA act, MsrA inh, PG9 Ab binder)
CN1[C@@H](Cc2ccccc2)COc2cccc(N3CCSCC3)c2S1(=O)=O	none (no result: MsrA act, MsrA inh, PG9 Ab binder)
CCC(=O)c1cn(CC(=O)Nc2cccc(C)c2C)c2ccccc12	PG9 Ab binder 9.9 | PG9 bind confirm 19 | PGV04 Ab binding 23
O=C(c1cccc(S(=O)(=O)N2CCc3ccccc32)c1)N1CCN(c2ccccc2)CC1	none
CC(=O)c1ccc(OCc2nnn(CC(=O)O)c2-c2ccccc2)cc1	none
COc1ccc(-n2c(=S)[nH]c3c(oc4ccccc43)c2=O)cc1	PG9 Ab binder 26 | PG9 bind confirm 13 | PGV04 Ab binding 12 | PG9 bind DR inactive | PGV04 binding DR inactive | PG126 DR counter inactive
COC(=O)C1=C(C)N(Cc2cccc(C(F)(F)F)c2)C(=NCC2CC2)NC1c1cccc(C(F)(F)F)c1 (centres undefined)	none (no result: MsrA act)
COc1ccc(O)c(/C=C(\C#N)C(=O)Nc2cccnc2)c1	PG9 Ab binder 24 | PG9 bind confirm 13 | PGV04 Ab binding 16
O=C(COC(=O)c1ccccc1-n1cnnn1)c1ccc(Br)cc1	PG9 Ab binder 10.3 | PG9 bind confirm 10.7 | PGV04 Ab binding 16.2
O=C(CCS(=O)(=O)c1ccccc1)Nc1ccc(-c2nc3ccccc3s2)c(O)c1	PG9 Ab binder 26 | PG9 bind confirm 22 | PGV04 Ab binding 51
CCOC(=O)c1ccccc1NC(=O)Cn1c(=O)n(Cc2ccccc2)c(=O)c2c(C)c(C)sc21	PG9 Ab binder 11.8 | PG9 bind confirm inactive | PGV04 Ab binding inactive
CS(=O)(=O)c1ccc2nc(NC(=O)c3ccc(Cl)cc3)sc2c1	PG9 Ab binder 58.0 | PG9 bind confirm 51.4 | PGV04 Ab binding 64.5
COc1ccc(C(=O)Nc2nc3ccc(S(C)(=O)=O)cc3s2)cc1	PG9 Ab binder 45.8 | PG9 bind confirm 40.8 | PGV04 Ab binding 57.9
COc1ccc([N+](=O)[O-])cc1NS(=O)(=O)c1ccc(C)cc1	none
COc1cc2c(cc1OC)C(=O)C(c1ccc3c(c1)OCO3)CC2 (centres undefined)	none
OCCN1CCCC12CCC(c1ccccc1)CC2 (centres undefined)	none (no result: MsrA act, MsrA inh, PG9 Ab binder)
